In the supplement of paper PMC10849652:
The full data set covers some 8,800 targets. This sample favours those with a hit. About 0.5% of all pairs of compound and target were hits.

Assays:
Experiment in all cases: log2 fold change, soluble protein after heating vs DMSO (PISA); higher = thermal stabilisation; K562 lysate, 10 uM; active = over 0.2 and 3.5 SD of the protein, either way, in both replicates (recomputed)
lapatinib = compound: CS(=O)(=O)CCNCc1ccc(-c2ccc3ncnc(Nc4ccc(OCc5cccc(F)c5)c(Cl)c4)c3c2)o1 [lapatinib]
Summary of the method: (§1)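 Thermal stability, expressed as log-two fold change relative to solvent controls, is given from duplicates. Crude K562 extract in PBS pH 7.4 with 1 mM MgCl2, at 1 mg/mL protein, was treated with 10 μM compound for 30 min and heated in aliquots for 3 min across 48°C-58°C. After pooling, adjustment to 0.5% NP-40 at 4°C and centrifugation at 21,000xg for 90 min, supernatant protein was measured by TMTpro 16plex LC-MS/MS with channel sums equalised.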

pictilisib = compound: CS(=O)(=O)N1CCN(Cc2cc3nc(-c4cccc5[nH]ncc45)nc(N4CCOCC4)c3s2)CC1 [pictilisib]
Summary of the method: as §1

crizotinib = compound: C[C@@H](Oc1cc(-c2cnn(C3CCNCC3)c2)cnc1N)c1c(Cl)ccc(F)c1Cl [crizotinib]
Summary of the method: as §1

[1] = compound: C[C@H](C1=CC=C(C=C1)C(=O)NC2=C3C=CNC3=NC=C2)N
Summary of the method: as §1

duvelisib = compound: C[C@H](Nc1ncnc2nc[nH]c12)c1cc2cccc(Cl)c2c(=O)n1-c1ccccc1 [duvelisib]
Summary of the method: as §1

gandotinib = compound: Cc1cc(Nc2cc(CN3CCOCC3)c3nc(C)c(Cc4ccc(Cl)cc4F)n3n2)n[nH]1 [gandotinib]
Summary of the method: as §1

doramapimod = compound: Cc1ccc(-n2nc(C(C)(C)C)cc2NC(=O)Nc2ccc(OCCN3CCOCC3)c3ccccc23)cc1 [doramapimod]
Summary of the method: as §1

bafetinib = compound: Cc1ccc(NC(=O)c2ccc(CN3CC[C@H](N(C)C)C3)c(C(F)(F)F)c2)cc1Nc1nccc(-c2cncnc2)n1 [bafetinib]
Summary of the method: as §1

[2] = compound: Cc1cccc(CC(=O)N2CCc3c2ccc(-c2cn(C)c4ncnc(N)c24)c3F)n1
Summary of the method: as §1

nilotinib = compound: Cc1cn(-c2cc(NC(=O)c3ccc(C)c(Nc4nccc(-c5cccnc5)n4)c3)cc(C(F)(F)F)c2)cn1 [nilotinib]
Summary of the method: as §1

[3] = compound: Cc1nc(Nc2n[nH]c3c2CN(C(=O)N[C@H](CN(C)C)c2ccccc2)C3(C)C)c2sccc2n1
Summary of the method: as §1

dasatinib = compound: Cc1nc(Nc2ncc(C(=O)Nc3c(C)cccc3Cl)s2)cc(N2CCN(CCO)CC2)n1 [dasatinib]
Summary of the method: as §1

[4] = compound: Cc1ncc(-c2ccnc(Nc3ccc(S(C)(=O)=O)cc3)n2)n1C(C)C
Summary of the method: as §1

[5] = compound: Cn1cc(-c2ccc3c(c2)CCN3C(=O)Cc2cccc(C(F)(F)F)c2)c2c(N)ncnc21
Summary of the method: as §1

quisinostat = compound: Cn1cc(CNCC2CCN(c3ncc(C(=O)NO)cn3)CC2)c2ccccc21 [quisinostat]
Summary of the method: as §1

tipifarnib = compound: Cn1cncc1[C@@](N)(c1ccc(Cl)cc1)c1ccc2c(c1)c(-c1cccc(Cl)c1)cc(=O)n2C [tipifarnib]
Summary of the method: as §1

[6] = compound: NC(=O)Nc1cc(-c2cccc(F)c2)sc1C(=O)N[C@H]1CCCNC1
Summary of the method: as §1

[7] = compound: NC(=O)c1cnc(N[C@@H]2CCCC[C@@H]2N)nc1Nc1cccc(-n2nccn2)c1
Summary of the method: as §1

[8] = compound: NC1(c2ccc(-c3nc4ccn5c(=O)[nH]nc5c4cc3-c3ccccc3)cc2)CCC1
Summary of the method: as §1

tozasertib = compound: Cc1cc(Nc2cc(N3CCN(C)CC3)nc(Sc3ccc(NC(=O)C4CC4)cc3)n2)n[nH]1 [tozasertib]
Summary of the method: as §1

Measured: log2 fold change

C3orf33 (UniProt Q6P1S2)
inactive: lapatinib 0.09 | pictilisib 0.059 | crizotinib -0.051 | [1] -0.541 | duvelisib 0.101 | gandotinib 0.14 | doramapimod -0.025 | bafetinib -0.046 | [2] 0.263 | nilotinib -0.105 | [3] -0.15 | dasatinib -0.013 | [4] 0.009 | [5] -0.072 | quisinostat -0.14 | tipifarnib 0.007 | [6] 0.274 | [7] 0.094 | [8] 0.123

AUH (UniProt Q13825)
Sequence of UniProt Q13825 (Q13825 whole entry, looked up): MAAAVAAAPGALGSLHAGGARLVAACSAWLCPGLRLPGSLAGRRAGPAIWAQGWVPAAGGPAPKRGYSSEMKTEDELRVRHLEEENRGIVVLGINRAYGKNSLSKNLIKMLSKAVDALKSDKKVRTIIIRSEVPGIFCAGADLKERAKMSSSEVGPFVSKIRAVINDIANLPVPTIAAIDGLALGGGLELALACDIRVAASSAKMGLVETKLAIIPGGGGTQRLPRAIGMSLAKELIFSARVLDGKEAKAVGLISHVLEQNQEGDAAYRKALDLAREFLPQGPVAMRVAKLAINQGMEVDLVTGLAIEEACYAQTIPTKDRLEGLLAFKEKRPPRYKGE
active: tozasertib 0.455
inactive: lapatinib 0.165 | pictilisib -0.131 | crizotinib 0.012 | [1] 0.144 | duvelisib 0.135 | gandotinib -0.117 | doramapimod 0.023 | bafetinib -0.003 | [2] -0.345 | dasatinib -0.274 | [5] 0.14 | quisinostat -0.002 | [6] -0.018 | [7] 0.193 | [8] -0.066

CCDC130 (UniProt P13994)
inactive: pictilisib -0.003 | crizotinib -0.689 | tozasertib 0.055 | doramapimod 0.617 | bafetinib -0.119 | quisinostat -0.583 | [6] -0.183 | [8] 0.259

BBS7 (UniProt Q8IWZ6)
Sequence of UniProt Q8IWZ6 (Q8IWZ6 whole entry, looked up): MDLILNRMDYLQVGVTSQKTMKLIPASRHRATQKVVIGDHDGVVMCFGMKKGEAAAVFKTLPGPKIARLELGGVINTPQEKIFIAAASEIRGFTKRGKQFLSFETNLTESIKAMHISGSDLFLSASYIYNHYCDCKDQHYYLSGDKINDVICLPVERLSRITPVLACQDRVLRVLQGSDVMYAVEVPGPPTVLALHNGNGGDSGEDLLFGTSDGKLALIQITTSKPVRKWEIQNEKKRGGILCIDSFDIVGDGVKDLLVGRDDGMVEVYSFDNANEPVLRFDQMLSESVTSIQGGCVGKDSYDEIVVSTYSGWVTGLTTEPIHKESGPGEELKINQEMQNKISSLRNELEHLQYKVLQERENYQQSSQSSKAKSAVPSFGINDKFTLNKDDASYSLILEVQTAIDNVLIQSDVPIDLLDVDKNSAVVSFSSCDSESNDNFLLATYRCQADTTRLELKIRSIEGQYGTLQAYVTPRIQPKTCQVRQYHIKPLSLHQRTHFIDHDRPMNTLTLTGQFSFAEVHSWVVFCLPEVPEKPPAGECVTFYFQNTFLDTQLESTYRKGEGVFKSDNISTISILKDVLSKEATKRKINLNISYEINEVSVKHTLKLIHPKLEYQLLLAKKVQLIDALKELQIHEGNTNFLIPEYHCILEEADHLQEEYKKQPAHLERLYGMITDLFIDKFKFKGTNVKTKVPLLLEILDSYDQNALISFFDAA
active: [5] 0.489
inactive: crizotinib -0.036 | [1] 0.003 | duvelisib 0.039 | gandotinib 0.072 | tozasertib 0.021 | doramapimod 0.151 | [2] -0.119 | nilotinib -0.039 | [3] 0.065 | dasatinib -0.061 | [4] -0.03 | quisinostat 0.06 | tipifarnib -0.133 | [6] -0.044 | [8] 0.14

BRAF, A0A2R8Y8E0
inactive: tozasertib 0.035

AVEN (UniProt Q9NQS1)
Sequence of UniProt Q9NQS1 (Q9NQS1 whole entry, looked up): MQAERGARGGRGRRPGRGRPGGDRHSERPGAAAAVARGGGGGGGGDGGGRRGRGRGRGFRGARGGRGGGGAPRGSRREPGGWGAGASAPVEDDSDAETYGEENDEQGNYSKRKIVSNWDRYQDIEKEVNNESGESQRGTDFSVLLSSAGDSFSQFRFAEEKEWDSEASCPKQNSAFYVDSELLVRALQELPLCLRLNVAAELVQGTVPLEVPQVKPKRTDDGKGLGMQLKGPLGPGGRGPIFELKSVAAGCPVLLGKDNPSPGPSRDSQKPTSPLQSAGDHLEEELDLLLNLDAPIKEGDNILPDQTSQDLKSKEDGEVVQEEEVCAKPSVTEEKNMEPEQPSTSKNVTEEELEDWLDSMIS
inactive: pictilisib 0.022 | crizotinib -0.08 | [1] -0.462 | duvelisib 0.014 | gandotinib 0.262 | tozasertib 0.084 | doramapimod 0.068 | bafetinib -0.097 | [2] 0.338 | nilotinib -0.014 | [3] 0.068 | dasatinib 0.01 | [4] 0.025 | [5] -0.08 | quisinostat -0.042 | tipifarnib -0.188 | [6] 0.038 | [8] 0.154

CDKL5 (UniProt O76039)
inactive: lapatinib -0.207 | crizotinib -0.167 | [1] -0.128 | duvelisib 0.073 | gandotinib 0.537 | tozasertib 0.024 | doramapimod -0.057 | [2] -0.073 | dasatinib -0.095 | [5] 0.188 | quisinostat -0.283 | [6] -0.002 | [7] 0.069

CHD9 (UniProt Q3L8U1)
inactive: crizotinib 0.055 | duvelisib 0.106 | gandotinib -0.111 | doramapimod -0.057 | [2] -0.27 | nilotinib 0.209 | [3] 0.125 | dasatinib -0.124 | [4] -0.279 | [5] -0.109 | quisinostat -0.029 | tipifarnib -0.017 | [6] 0 | [8] 0.032
active: [1] 1.37

BUD13 (UniProt Q9BRD0)
Sequence of UniProt Q9BRD0 (Q9BRD0 whole entry, looked up): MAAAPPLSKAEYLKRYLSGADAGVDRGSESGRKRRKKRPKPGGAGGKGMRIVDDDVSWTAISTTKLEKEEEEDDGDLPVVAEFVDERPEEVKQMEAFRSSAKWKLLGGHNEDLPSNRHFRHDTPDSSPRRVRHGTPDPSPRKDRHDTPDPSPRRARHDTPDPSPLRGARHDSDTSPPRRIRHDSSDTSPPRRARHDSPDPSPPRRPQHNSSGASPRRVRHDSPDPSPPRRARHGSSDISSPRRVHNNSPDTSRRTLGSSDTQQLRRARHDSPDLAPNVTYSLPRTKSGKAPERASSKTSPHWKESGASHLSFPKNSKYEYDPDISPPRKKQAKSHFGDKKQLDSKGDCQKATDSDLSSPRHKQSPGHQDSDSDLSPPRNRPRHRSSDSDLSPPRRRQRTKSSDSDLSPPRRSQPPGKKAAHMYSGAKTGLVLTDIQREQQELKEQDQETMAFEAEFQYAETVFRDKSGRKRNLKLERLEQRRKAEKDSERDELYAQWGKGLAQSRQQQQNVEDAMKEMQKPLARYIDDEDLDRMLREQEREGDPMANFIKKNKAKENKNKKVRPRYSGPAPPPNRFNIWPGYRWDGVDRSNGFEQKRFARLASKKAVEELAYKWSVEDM
inactive: pictilisib 0.104 | crizotinib -0.044 | [1] -0.053 | duvelisib 0.08 | gandotinib 0.045 | tozasertib 0.008 | doramapimod 0.014 | bafetinib -0.134 | [2] 0.114 | nilotinib -0.036 | [3] 0.111 | dasatinib -0.094 | [4] 0 | [5] 0.019 | quisinostat -0.044 | tipifarnib 0.028 | [6] -0.014 | [8] -0.019

B3GALT6 (UniProt Q96L58)
Sequence of UniProt Q96L58 (Q96L58 whole entry, looked up): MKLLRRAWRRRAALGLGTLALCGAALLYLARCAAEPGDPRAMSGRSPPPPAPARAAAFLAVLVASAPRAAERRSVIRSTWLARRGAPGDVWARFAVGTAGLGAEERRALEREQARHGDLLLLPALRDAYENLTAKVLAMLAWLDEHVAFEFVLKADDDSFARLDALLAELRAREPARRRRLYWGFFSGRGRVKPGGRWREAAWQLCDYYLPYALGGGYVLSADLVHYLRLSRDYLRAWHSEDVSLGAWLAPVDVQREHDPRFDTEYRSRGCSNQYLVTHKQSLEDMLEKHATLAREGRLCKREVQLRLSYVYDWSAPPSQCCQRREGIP
inactive: pictilisib -0.047 | crizotinib -0.123 | duvelisib 0.045 | doramapimod 0.1 | bafetinib -0.066 | dasatinib -0.148 | [5] 0.233 | quisinostat -0.086 | [6] 0.137 | [8] -0.174

C8orf88 (UniProt P0DMB2)
Sequence of UniProt P0DMB2 (P0DMB2 whole entry, looked up): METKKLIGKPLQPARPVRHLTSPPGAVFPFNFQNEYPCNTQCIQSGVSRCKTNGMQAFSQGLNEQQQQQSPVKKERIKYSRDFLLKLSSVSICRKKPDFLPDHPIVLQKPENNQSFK
inactive: pictilisib 0.028 | crizotinib 0.038 | [1] 0.054 | duvelisib 0.058 | gandotinib -0.017 | doramapimod -0.004 | bafetinib -0.016 | [2] -0.095 | dasatinib 0.07 | [5] -0.134 | quisinostat -0.042 | [6] -0.011 | [8] 0.084

CEP128 (UniProt Q6ZU80)
Sequence of UniProt Q6ZU80 (Q6ZU80 whole entry, looked up): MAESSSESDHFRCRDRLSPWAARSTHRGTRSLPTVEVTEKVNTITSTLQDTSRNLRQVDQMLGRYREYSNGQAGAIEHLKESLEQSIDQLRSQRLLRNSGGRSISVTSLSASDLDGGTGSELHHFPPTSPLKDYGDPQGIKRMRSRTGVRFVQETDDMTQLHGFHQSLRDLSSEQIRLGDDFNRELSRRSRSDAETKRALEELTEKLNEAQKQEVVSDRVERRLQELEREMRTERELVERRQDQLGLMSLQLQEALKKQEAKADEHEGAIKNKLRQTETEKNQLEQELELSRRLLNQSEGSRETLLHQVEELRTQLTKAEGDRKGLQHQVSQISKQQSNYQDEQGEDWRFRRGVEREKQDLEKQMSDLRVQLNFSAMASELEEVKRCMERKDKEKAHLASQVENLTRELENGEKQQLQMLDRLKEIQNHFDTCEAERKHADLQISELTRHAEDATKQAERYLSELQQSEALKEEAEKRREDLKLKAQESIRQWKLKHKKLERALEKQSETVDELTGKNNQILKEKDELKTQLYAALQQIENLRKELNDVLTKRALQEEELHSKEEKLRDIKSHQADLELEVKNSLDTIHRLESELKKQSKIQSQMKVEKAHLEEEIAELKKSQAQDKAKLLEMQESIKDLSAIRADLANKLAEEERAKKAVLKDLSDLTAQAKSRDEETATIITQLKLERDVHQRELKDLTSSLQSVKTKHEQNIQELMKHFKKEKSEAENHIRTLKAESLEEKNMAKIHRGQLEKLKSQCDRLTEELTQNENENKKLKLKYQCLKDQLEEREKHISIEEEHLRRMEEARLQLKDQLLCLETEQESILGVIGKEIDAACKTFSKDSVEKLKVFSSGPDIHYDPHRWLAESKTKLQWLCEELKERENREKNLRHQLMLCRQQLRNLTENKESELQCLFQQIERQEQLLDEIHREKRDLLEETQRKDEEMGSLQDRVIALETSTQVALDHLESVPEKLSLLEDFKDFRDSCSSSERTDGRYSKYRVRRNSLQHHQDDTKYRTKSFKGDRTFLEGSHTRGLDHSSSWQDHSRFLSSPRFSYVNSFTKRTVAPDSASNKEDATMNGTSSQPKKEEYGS
inactive: pictilisib -0.123 | duvelisib -0.022 | gandotinib 0.331 | tozasertib 0.027 | bafetinib -0.043 | [2] 0.297 | dasatinib -0.168 | [5] 0.041
active: [1] -1.2

CD80 (UniProt P33681)
active: [1] 0.395
inactive: lapatinib 0.122 | crizotinib -0.007 | duvelisib 0.104 | gandotinib -0.086 | tozasertib 0.088 | doramapimod -0.008 | [2] 0.016 | nilotinib 0.259 | [3] -0.065 | dasatinib -0.015 | [4] -0.333 | [5] 0.039 | quisinostat 0.025 | tipifarnib 0.023 | [6] -0.002 | [7] 0.086 | [8] -0.03

CDK5RAP1 (UniProt Q96SZ6)
Sequence of UniProt Q96SZ6 (Q96SZ6 whole entry, looked up): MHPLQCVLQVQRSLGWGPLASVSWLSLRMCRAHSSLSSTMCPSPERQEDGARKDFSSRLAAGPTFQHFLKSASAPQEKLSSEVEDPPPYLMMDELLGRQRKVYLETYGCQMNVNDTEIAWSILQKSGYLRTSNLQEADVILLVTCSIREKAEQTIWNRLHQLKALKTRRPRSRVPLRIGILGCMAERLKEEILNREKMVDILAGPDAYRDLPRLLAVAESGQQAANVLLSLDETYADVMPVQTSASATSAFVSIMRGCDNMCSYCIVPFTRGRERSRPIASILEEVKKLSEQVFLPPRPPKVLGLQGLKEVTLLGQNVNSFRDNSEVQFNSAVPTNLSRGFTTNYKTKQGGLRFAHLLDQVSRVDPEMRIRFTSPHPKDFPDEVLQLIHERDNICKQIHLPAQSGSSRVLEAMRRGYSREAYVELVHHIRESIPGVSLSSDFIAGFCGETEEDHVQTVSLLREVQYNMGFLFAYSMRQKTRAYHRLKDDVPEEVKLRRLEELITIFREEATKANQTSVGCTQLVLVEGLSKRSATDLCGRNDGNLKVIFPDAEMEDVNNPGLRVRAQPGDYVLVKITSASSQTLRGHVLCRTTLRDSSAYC
inactive: pictilisib 0.184 | crizotinib -0.027 | [1] 0.051 | duvelisib -0.044 | gandotinib 0.071 | tozasertib 0.015 | doramapimod 0 | bafetinib 0.018 | [2] -0.009 | nilotinib -0.007 | [3] 0.002 | dasatinib 0.037 | [4] 0.019 | [5] 0.011 | quisinostat 0.049 | tipifarnib -0.002 | [6] -0.004 | [8] -0.013

CDK16 isoform 2 (UniProt Q00536)
Sequence of UniProt Q00536 (Q00536 whole entry, looked up): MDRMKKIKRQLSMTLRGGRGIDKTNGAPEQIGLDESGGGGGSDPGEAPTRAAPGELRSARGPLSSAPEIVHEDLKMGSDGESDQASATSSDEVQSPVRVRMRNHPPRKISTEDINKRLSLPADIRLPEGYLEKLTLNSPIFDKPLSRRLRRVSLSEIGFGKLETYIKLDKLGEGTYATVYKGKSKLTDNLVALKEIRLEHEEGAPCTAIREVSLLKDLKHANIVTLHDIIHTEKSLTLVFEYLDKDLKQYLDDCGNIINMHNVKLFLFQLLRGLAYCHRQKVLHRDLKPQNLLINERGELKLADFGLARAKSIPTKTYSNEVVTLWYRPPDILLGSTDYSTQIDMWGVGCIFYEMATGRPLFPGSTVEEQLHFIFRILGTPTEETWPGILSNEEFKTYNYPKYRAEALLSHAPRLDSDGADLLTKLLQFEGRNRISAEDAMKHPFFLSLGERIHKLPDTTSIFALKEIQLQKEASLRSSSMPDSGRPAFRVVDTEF
active: gandotinib 0.533 | [4] 0.433
inactive: lapatinib 0.046 | crizotinib 0.063 | [1] -0.016 | duvelisib 0.043 | doramapimod 0.012 | bafetinib -0.007 | [2] -0.05 | nilotinib 0.043 | [3] 0.412 | dasatinib 0.033 | [5] -0.033 | quisinostat -0.044 | tipifarnib -0.01 | [6] -0.016 | [7] 0.081 | [8] -0.124

CANX (UniProt D6RHJ3)
inactive: lapatinib -0.017 | nilotinib -0.055 | [3] 0.129 | [4] 0.191 | tipifarnib 0.126 | [7] -0.103

CAD (UniProt H7BZB3)
inactive: [1] 0.069 | gandotinib 0.036 | tozasertib -0.062 | [2] 0.057
active: [8] 0.551

CCAR2 (UniProt G3V119)
inactive: lapatinib -0.12 | [7] -0.015

C15orf39 (UniProt Q6ZRI6)
inactive: pictilisib -0.04 | crizotinib 0.043 | [1] 0.025 | duvelisib -0.049 | gandotinib -0.076 | tozasertib 0.097 | doramapimod 0 | bafetinib 0.19 | [2] -0.055 | nilotinib 0.074 | [3] -0.006 | dasatinib -0.059 | [4] 0.019 | [5] 0.034 | quisinostat -0.017 | tipifarnib -0.015 | [6] 0.053 | [8] 0.184

CCND3 (UniProt P30281)
Sequence of UniProt P30281 (P30281 whole entry, looked up): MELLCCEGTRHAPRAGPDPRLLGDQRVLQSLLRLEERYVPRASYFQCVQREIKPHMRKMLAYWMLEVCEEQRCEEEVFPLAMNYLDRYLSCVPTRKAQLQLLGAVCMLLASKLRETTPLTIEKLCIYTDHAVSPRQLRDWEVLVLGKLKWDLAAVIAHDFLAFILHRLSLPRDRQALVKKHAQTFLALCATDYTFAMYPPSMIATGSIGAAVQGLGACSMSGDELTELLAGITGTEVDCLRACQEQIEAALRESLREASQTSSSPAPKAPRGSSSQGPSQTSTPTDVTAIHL
inactive: pictilisib -0.01 | crizotinib -0.083 | [1] -0.175 | duvelisib 0.015 | gandotinib -0.022 | tozasertib 0.073 | doramapimod 0.101 | bafetinib 0.003 | [2] 0.096 | nilotinib -0.061 | [3] -0.015 | dasatinib -0.08 | [4] 0.042 | [5] 0.137 | quisinostat -0.05 | tipifarnib -0.062 | [6] -0.003 | [8] -0.057

CACUL1 (UniProt Q86Y37)
inactive: lapatinib -0.26 | crizotinib 0.037 | [1] 0.061 | duvelisib 0.044 | gandotinib -0.151 | tozasertib 0.094 | doramapimod 0.029 | [2] 0.08 | dasatinib -0.094 | [5] 0.157 | quisinostat 0.025 | [6] 0.102 | [7] -0.1 | [8] -0.028

CDAN1 (UniProt H3BPZ6)
inactive: crizotinib 0.118 | doramapimod 0.059 | quisinostat 0.093 | [6] 0.056

CHD4, A0A2R8Y521
inactive: lapatinib 0.025 | duvelisib 0.006 | tozasertib 0.081 | nilotinib -0.125 | [3] -0.088 | dasatinib -0.09 | [4] -0.156 | [5] -0.247 | tipifarnib 0.391 | [7] -0.174

ATG10 (UniProt Q9H0Y0)
inactive: pictilisib -0.051 | crizotinib -0.008 | [1] 0.021 | duvelisib 0.065 | gandotinib -0.023 | tozasertib -0.087 | doramapimod -0.014 | bafetinib 0.012 | [2] 0.063 | nilotinib -0.064 | [3] 0.026 | dasatinib 0.043 | [4] -0.16 | [5] -0.068 | quisinostat 0.015 | tipifarnib 0.125 | [6] -0.01 | [8] 0.016
